Drawing on PubChem BioAssay AID2796 (The Scripps Research Institute Molecular Screening Center, 2010), this text covers activation for 62 compounds.

Each structure is given as a SMILES string. Hit rate of the full screen: of about 320,000 compounds, about 8,000 (2.5%) were called active. The sample as a whole holds a higher share of actives than the screen did. A number with no mark means an inactive call. Cut-off read from the data, not from the text of the source: active = activation above about 47%; inactive = the rest.

Sequence of Aryl hydrocarbon receptor (Homo sapiens) (P35869 whole entry, looked up): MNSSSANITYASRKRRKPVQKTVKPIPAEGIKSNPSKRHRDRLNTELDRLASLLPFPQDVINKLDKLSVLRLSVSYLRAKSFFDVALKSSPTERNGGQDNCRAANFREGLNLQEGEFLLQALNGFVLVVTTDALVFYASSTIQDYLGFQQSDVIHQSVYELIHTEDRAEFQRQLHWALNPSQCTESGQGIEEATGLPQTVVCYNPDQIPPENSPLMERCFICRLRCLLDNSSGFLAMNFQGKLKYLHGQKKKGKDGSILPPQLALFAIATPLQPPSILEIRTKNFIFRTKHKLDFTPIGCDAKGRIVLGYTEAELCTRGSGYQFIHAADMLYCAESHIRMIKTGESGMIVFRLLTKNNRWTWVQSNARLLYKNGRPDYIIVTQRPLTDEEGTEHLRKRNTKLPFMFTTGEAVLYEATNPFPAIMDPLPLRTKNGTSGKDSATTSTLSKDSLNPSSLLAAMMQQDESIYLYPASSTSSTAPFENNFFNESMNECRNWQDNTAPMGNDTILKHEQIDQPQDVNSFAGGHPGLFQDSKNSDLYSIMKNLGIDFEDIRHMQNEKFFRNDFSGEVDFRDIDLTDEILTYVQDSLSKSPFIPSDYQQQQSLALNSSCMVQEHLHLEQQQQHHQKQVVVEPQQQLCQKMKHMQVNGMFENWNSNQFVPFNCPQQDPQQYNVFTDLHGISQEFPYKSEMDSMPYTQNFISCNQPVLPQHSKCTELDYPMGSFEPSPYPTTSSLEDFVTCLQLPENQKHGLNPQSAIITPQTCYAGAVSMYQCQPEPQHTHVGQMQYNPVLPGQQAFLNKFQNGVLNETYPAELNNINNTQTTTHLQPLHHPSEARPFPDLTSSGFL

This assay concerns the target Aryl hydrocarbon receptor (Homo sapiens) (UniProt P35869). The assay can be described thus: AHR activators, primary screen, cell-based, luminescence, luciferase reporter, human (AID 2796).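 Note: 0% = vehicle wells and 100% = reference agonist.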 As to conditions: AHR-responsive luciferase reporter cells, at 5 µM, hits give high values.
In the case of `O=C(O)c1ccccc1-c1ccccc1C(=O)Nc1ccccc1Br`, the activation is 0.17%.

`Cc1cc(C(=O)COc2ccccc2[N+](=O)[O-])c(C)n1-c1cccc(S(=O)(=O)N2CCOCC2)c1`: the activation is 10.1%.

In the case of `CNC(=O)c1c(NC(NC(=O)c2ccco2)C(=O)c2ccc(Cl)cc2)sc2c1CCCC2` (configuration not stated), the activation is 1.8%.

Turning to `COc1cccc(CNC(=O)CCN2C(=S)NC(C)(C)CC2C)c1` (configuration not stated), the activation was 3.02%.

`Nc1c(C(=O)c2cccs2)sc2nsc(SCCN3CCCCC3)c12`: the activation was 25.2%.

With `C=CCNC(=O)CSc1nc2sc(C)c(C)c2c(=O)[nH]1`, the activation was 107% (active).

Consider `COc1cc(OC)c(N2CC(C(=O)Nc3cc(Cl)ccc3N3CCOCC3)CC2=O)cc1Cl` (configuration not stated), for which the activation is -0.04%.

As to `COc1ccc(OC)c(N=Cc2c(O)[nH]c3ccccc23)c1`, the activation is 54.3% (active).

`NC(=O)C1(N2CCCCC2)CCN(C(=O)c2ccc(C#Cc3ccccc3)o2)CC1`: the activation is 0.68%.

On to `CCc1cc2c(=O)c(-c3ccon3)c(N)oc2cc1OC`, for which the activation is 59.6% (active).

For the compound `CN(C(=O)COC(=O)Cn1cnc2c1c(=O)n(C)c(=O)n2C)C1(C#N)CCCCC1`, the activation is -0.97%.

As to `COC(=O)CSc1ccc2nnc(CCNS(=O)(=O)c3ccc(C)cc3)n2n1`, the activation was 0.87%.

Regarding `COc1cc(NC(=O)COC(=O)c2cnc(C)cn2)c(C)cc1[N+](=O)[O-]`, the activation is 49.4% (active).

For the compound `NC(=O)c1ccccc1N=Cc1ccc2ccccc2c1`, the activation is 87.6% (active).

Regarding `CN(C)C1=NC[C@H](Cc2ccccc2)N1CCc1ccc(F)cc1`, the activation was 5.16%.

Regarding `CC(C)C(=O)Nc1ccc2oc(=O)ccc2c1`, the activation is 1.62%.

In the case of `O=C(c1ccc(=O)oc1)N1CCC(C(O)(c2ccccc2)c2ccccc2)CC1`, the activation is 0.25%.

`CCSc1ccccc1C(=O)Nc1ccc2c(c1)OCO2`: the activation was 80.8% (active).

Consider `COc1ccc(Nc2nnc(C)c3ccccc23)cc1`, for which the activation was 102% (active).

With `COc1ccc(N2C(=O)C3C(C2=O)C(C(=O)c2ccccc2)N2CCCC32)cc1` (configuration not stated), the activation is 5.21%.

Take `CCC(=O)/C=C1\Sc2ccccc2N1CC`: the activation was 47.6% (active).

In the case of `O=C(NCCc1ccccn1)c1nc(Cn2cc([N+](=O)[O-])cn2)no1`, the activation is 0.9%.

For `CCCCCOc1ccc(CSC2=NCCN2)cc1[N+](=O)[O-]`, the activation was 6.95%.

Regarding `O=C(COc1ccc([N+](=O)[O-])cc1)Nc1cccc(C(=O)Nc2ccccc2C(=O)O)c1`, the activation is -3.04%.

As for `CCC(C)C(=O)Nc1cc([N+](=O)[O-])ccc1Cl` (configuration not stated), the activation is 12%.

Consider `Nc1ncnc2c1ncn2[C@@H]1O[C@H](CNCc2cccn2-c2nccs2)[C@@H](O)[C@H]1O`, for which the activation was -1.49%.

As for `CCOC(=O)Cc1csc(SCc2cc(=O)oc3cc(O)ccc23)n1`, the activation is -1.46%.

Take `Cc1cccc(NC(=O)c2nnn(-c3cccc(C(F)(F)F)c3)c2N)c1`: the activation is -4.69%.

Turning to `O=S1(=O)CC(NCc2ccccc2)C(Nc2ccc(Cl)cc2)C1` (configuration not stated), the activation is 0.94%.

Take `COc1ccc2[nH]c(C(=O)Nc3ccccc3Cl)cc2c1`: the activation was 21%.

`COc1ccc2c(c1OC)C(=O)OC2Nc1nc(-c2ccccc2)cs1` (configuration not stated): the activation is -5.46%.

`CCN(CC)CCN(C(=O)c1cc(Cl)sc1Cl)c1nc2cc3c(cc2s1)OCO3`: the activation is 72.1% (active).

Regarding `O=C(NC(CC(=O)N1CCN(c2ccccc2)CC1)c1ccccc1)c1ccccc1Cl` (configuration not stated), the activation was -0.75%.

For `Cc1cccc(NC(=O)c2ccc(S(=O)(=O)N(C)c3ccccc3)cc2)n1`, the activation was 13.7%.

As to `O=C(O)CCC(=O)NCc1ccc2[nH]c3c(c2c1)CCCC3`, the activation was 1.38%.

Consider `CCOC(=O)C1CCN(S(=O)(=O)c2c(C)noc2C)CC1`, for which the activation is -0.3%.

As for `COc1ccc(C(=O)NC(=S)N2CCNC(=O)C2CC(=O)OC(C)C)cc1` (configuration not stated), the activation was 5.47%.

With `Cc1ccc(NC(=O)CSc2nnc(CNC(=O)c3ccccc3F)o2)cc1Cl`, the activation is 26.2%.

As to `CCC(C)(C(=O)NC1CCCCC1)N(C)C(=O)c1ccc2c(c1)OCO2` (configuration not stated), the activation is -0.09%.

Regarding `CCSc1ccccc1C(=O)NCc1ccc(OC)cc1`, the activation was -0.68%.

Regarding `Cc1cccc(C(C)C)c1NC(=O)COC(=O)C1CC(=O)N(Cc2ccccc2)C1` (configuration not stated), the activation is 3.03%.

Take `Nc1nc(C23CC4CC(CC(C4)C2)C3)cs1`: the activation was -0.51%.

On to `COc1cc(NC(=O)c2ccc(-c3csc(C)n3)cc2)c(OC)cc1Cl`, for which the activation was 98.4% (active).

For `Cc1ccc(CN(Cc2cccnc2)C(=S)Nc2cc(Cl)ccc2C)cc1`, the activation is 2.1%.

`Cc1cccc(COc2ccccc2/C=N/Nc2ccc([N+](=O)[O-])cc2)c1`: the activation was 50.4% (active).

For `O=C(NCc1ccc2c(c1)OCO2)c1c(-c2ccsc2)sc2ccccc12`, the activation is 44.7%.

As for `CC(C(=O)NCCc1ccc(S(N)(=O)=O)cc1)N1C(=O)CC(C)(C)Sc2ccccc21` (configuration not stated), the activation is 1.77%.

On to `CC(NC(=O)c1cc(=O)[nH]c2ccccc12)c1ccc(F)cc1F` (configuration not stated), for which the activation is -1.44%.

With `CCOC(=O)c1c(C)[nH]c(C(=O)COc2ccc3c(c2)OCO3)c1C`, the activation is 30.7%.

With `COc1cc([N+](=O)[O-])ccc1NC(=O)CN1CCCC1`, the activation was 4.3%.

As for `S=c1[nH]cc(-c2ccc(Cl)cc2)n1-c1ccccc1`, the activation was 6.37%.

Regarding `COc1ccccc1/C=N/Nc1nc(C)c(C(C)=O)s1`, the activation is 33.6%.

Regarding `COc1ccc(OC)c(NC(=O)CC(Cc2ccccc2OC)C(=O)O)c1` (configuration not stated), the activation was -3.53%.

Consider `CSc1ncccc1C(=O)NC1CCCCCC1`, for which the activation is -0.02%.

Turning to `COC(=O)c1[nH]c2cccc(C)c2c1NC(=O)CN1CCCc2ccccc21`, the activation is 26.4%.

On to `Cn1nccc1NC(=O)Nc1ccc(OC(F)(F)F)cc1`, for which the activation was 3.12%.

In the case of `O=C(NCc1ccco1)c1nc2ncccn2n1`, the activation is -0.33%.

With `CCc1ccc(NC(=O)CS(=O)CC(=O)N2CCN(c3ccccc3F)CC2)cc1` (configuration not stated), the activation was -1.39%.

Regarding `O=C(COc1ccccc1)Nc1cc2c3c(c1)CC(=O)N3CCC2`, the activation is 8.04%.

Consider `CC(C)C(=O)Nc1cccc(C(=O)Nc2ccc3c(c2)OCO3)c1`, for which the activation is 56% (active).

For `COc1ccc(Nc2nc(=O)[nH]nc2C)cc1`, the activation is -3.65%.

Turning to `CC(C)CC(=O)c1c[nH]c(C(=O)NCc2ccccc2)c1`, the activation is 5.43%.
